The values that follow come from PubChem BioAssay (EPA / NIEHS).

Assay [1] can be described thus: ATG_ISRE_CIS: Attagene CIS-FACTORIAL HepG2 Assay for human Interferon Regulatory Factor 1 (IRF1) binding to an Interferon-Stimulated Response Element (ISRE) (AID 2282948). Conditions: HepG2 ISRE cis-reporter (Attagene), mRNA transcription readout; actives raise or lower the signal. Summed up: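 Signal reflects induction or loss of ISRE-linked reporter mRNA in transiently transfected HepG2 cells after a 24 h treatment, detected by fluorescent RT-PCR fragments on capillary electrophoresis and normalised to DMSO.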

The nature of assay [2]: ATG_M_32_CIS: Attagene CIS-FACTORIAL HepG2 Assay for M32 Transcription Factor (Internal Marker) (AID 2282949).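 Also: background control marker of the multiplexed CIS panel rather than a real target.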 Conditions: HepG2 Attagene cis-factorial M32 reporter, mRNA; actives raise or lower the signal. The method, boiled down:
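Using DMSO as baseline, bidirectional curve fits were applied to reporter mRNA signals. These came from transiently transfected HepG2 cells exposed for 24 h, with RNA analysed by RT-PCR, FAM primer extension, HpaI digestion and CE.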

Assay [3] is described as follows: ATG_M_06_CIS: Attagene CIS-FACTORIAL HepG2 Assay for M06 Transcription Factor (Internal Marker) (AID 2282950). Conditions: HepG2 Attagene CIS-FACTORIAL M06 internal marker reporter; actives raise or lower the signal. The method, boiled down: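 Steps: transfect HepG2 with multiplexed cis-element reporter constructs; dose chemical 24 h; extract RNA with DNase treatment; reverse-transcribe, PCR-amplify, 6-FAM label, HpaI digest; separate fragments by capillary electrophoresis. Activity fitted both directions versus DMSO.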

The target of assay [4] is Hypoxia-inducible factor 1-alpha (Homo sapiens) (UniProt Q16665). Briefly: ATG_HIF1a_CIS: Attagene CIS-FACTORIAL HepG2 Assay for human Hypoxia Inducible Factor 1 (HIF1A) (AID 2282951). The conditions noted are these: HepG2 Attagene cis-factorial HIF1a reporter transcription; actives raise or lower the signal. Summed up:
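Dosed 24 h, transfected HepG2 cells yielded total RNA whose reporter transcripts were RT-PCR-amplified and sized by capillary electrophoresis using fluorescent labelling; DMSO defined baseline, with gain and loss of signal both fitted.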

Assay [5] has as its target Hepatocyte nuclear factor 6 (Homo sapiens) (UniProt Q9UBC0). Briefly: ATG_HNF6_CIS: Attagene CIS-FACTORIAL HepG2 Assay for human Hepatocyte Nuclear Factor 6 (HNF6) (AID 2282952). The conditions noted are these: HepG2 Attagene cis-factorial HNF6 reporter transcription; actives raise or lower the signal. Summed up:
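Twenty-four-hour chemical treatment of reporter-transfected HepG2 cells precedes RNA isolation, DNase-treated reverse transcription and PCR of reporter sequences. Labelled fragments are sized by capillary electrophoresis and fitted bidirectionally versus DMSO.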

In assay [6] the target is Heat shock factor protein 1 (Homo sapiens) (UniProt Q00613). Briefly: ATG_HSE_CIS: Attagene CIS-FACTORIAL HepG2 Assay for human Heat Shock Transcription Factor 1 (HSE) (AID 2282953). Conditions: HepG2 HSE cis-reporter, Attagene RNA transcription; actives raise or lower the signal. The method, boiled down: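 Cells were transfected with cis-element-driven reporter constructs, dosed for 24 h, then total RNA was reverse-transcribed and reporter cDNA amplified, FAM-labelled and digested with HpaI. Fragments were resolved by capillary electrophoresis; gain or loss was fitted against DMSO.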
Chain of Heat shock factor protein 1 (Homo sapiens) (Q00613 whole entry, looked up, the tested form may be a part): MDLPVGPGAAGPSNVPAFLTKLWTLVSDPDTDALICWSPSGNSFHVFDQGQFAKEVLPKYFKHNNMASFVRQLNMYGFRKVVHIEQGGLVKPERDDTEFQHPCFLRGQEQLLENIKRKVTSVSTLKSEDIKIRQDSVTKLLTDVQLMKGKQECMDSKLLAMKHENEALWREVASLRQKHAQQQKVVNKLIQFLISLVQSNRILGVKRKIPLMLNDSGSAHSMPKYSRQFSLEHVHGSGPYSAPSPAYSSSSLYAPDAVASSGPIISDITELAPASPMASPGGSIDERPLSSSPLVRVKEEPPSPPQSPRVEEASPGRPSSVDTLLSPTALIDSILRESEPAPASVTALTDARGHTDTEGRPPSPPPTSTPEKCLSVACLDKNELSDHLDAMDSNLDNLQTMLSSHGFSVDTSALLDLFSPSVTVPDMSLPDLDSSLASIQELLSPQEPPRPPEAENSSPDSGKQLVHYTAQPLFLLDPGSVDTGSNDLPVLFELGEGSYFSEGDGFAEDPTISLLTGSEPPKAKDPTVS

A short description of assay [7]: ATG_MRE_CIS: Attagene CIS-FACTORIAL HepG2 Assay for human Metal Responsive Element (MRE) (AID 2282954). Conditions: HepG2 MRE cis-reporter transcription, Attagene multiplex; actives raise or lower the signal. The method, boiled down: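 Readout: capillary electrophoresis of 6-FAM-labelled, HpaI-digested RT-PCR reporter products. System: HepG2 cells carrying transient multiplexed cis reporters, dosed 24 h. Analysis: bidirectional fit, DMSO baseline.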

Assay [8] can be described thus: ATG_PBREM_CIS: Attagene CIS-FACTORIAL HepG2 Assay for human Phenobarbital-responsive Enhancer Module (PBREM) (AID 2282955). Conditions: HepG2 PBREM cis-reporter, Attagene multiplexed transcription; actives raise or lower the signal. The method, boiled down:
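Transfected liver-derived HepG2 cells exposed 24 h; PBREM reporter transcript quantified via RT-PCR and capillary electrophoresis, with activity in either direction referenced to DMSO.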

The target of assay [9] is Paired box protein Pax-6 (Homo sapiens) (UniProt P26367). Briefly: ATG_Pax6_CIS: Attagene CIS-FACTORIAL HepG2 Assay for human Paired Box 6 (PAX6) (AID 2282956). The conditions noted are these: HepG2 CIS-FACTORIAL PAX6 reporter transcription, RNA readout; actives raise or lower the signal. Summed up: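 Values derive from bidirectional curve fitting of reporter mRNA signal relative to DMSO. HepG2 cells bearing transfected cis-regulated MRTUs were exposed for 24 h; transcripts were read by RT-PCR and capillary electrophoresis.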
Chain of Paired box protein Pax-6 (Homo sapiens) (P26367 whole entry, looked up): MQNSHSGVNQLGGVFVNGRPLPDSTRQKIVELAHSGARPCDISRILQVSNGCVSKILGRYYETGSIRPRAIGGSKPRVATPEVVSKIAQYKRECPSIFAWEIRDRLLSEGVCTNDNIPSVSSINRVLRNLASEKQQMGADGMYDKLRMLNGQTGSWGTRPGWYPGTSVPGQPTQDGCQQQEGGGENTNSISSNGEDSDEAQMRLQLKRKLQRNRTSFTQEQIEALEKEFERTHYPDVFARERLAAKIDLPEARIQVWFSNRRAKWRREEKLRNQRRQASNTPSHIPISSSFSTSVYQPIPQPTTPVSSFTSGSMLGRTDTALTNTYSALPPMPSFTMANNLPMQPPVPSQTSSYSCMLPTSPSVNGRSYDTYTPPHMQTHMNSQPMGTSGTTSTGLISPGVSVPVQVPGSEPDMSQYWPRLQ

Assay [10] is described as follows: ATG_PXRE_CIS: Attagene CIS-FACTORIAL HepG2 Assay for human Pregnane X Receptor Element (PXRE) (AID 2282957). The conditions noted are these: HepG2 Attagene CIS-FACTORIAL PXRE reporter, mRNA; actives raise or lower the signal. The method, boiled down:
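Bidirectional activity, baselined to DMSO, derived from reporter mRNA fluorescence (RT-PCR plus capillary electrophoresis) in HepG2 cells bearing cis-promoter reporter units, 24 h exposure.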

The structures appear in SMILES notation. Where “and” joins values, the source holds several entries; their conditions need not be identical. Identical values can stand only once. Some compounds were tested as several samples or in several runs, with calls that do not always agree. Calls of active or inactive are those of the source. The calls were made as follows: active = hit-call score of the fitted dose curve at least 0.9, where 1 is the maximum; inactive = score below 0.9.

The AC50 is the midpoint of the concentration-response curve, whichever way the signal moves.

Chain of Hepatocyte nuclear factor 6 (Homo sapiens) (Q9UBC0 whole entry, looked up, the tested form may be a part): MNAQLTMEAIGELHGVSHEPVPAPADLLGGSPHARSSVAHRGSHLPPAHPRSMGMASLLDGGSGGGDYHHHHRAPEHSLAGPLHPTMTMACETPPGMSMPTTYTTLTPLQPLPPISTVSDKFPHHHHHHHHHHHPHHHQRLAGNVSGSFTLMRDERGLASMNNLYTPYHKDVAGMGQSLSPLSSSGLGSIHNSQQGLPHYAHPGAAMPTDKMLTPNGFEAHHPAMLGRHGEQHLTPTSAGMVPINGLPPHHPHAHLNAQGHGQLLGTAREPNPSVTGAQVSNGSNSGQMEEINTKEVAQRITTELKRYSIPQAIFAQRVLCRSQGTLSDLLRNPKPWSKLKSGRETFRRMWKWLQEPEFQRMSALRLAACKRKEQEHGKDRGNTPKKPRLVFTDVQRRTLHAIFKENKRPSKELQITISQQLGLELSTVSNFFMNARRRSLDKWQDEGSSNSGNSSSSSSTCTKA
Chain of Hypoxia-inducible factor 1-alpha (Homo sapiens) (Q16665 whole entry, looked up): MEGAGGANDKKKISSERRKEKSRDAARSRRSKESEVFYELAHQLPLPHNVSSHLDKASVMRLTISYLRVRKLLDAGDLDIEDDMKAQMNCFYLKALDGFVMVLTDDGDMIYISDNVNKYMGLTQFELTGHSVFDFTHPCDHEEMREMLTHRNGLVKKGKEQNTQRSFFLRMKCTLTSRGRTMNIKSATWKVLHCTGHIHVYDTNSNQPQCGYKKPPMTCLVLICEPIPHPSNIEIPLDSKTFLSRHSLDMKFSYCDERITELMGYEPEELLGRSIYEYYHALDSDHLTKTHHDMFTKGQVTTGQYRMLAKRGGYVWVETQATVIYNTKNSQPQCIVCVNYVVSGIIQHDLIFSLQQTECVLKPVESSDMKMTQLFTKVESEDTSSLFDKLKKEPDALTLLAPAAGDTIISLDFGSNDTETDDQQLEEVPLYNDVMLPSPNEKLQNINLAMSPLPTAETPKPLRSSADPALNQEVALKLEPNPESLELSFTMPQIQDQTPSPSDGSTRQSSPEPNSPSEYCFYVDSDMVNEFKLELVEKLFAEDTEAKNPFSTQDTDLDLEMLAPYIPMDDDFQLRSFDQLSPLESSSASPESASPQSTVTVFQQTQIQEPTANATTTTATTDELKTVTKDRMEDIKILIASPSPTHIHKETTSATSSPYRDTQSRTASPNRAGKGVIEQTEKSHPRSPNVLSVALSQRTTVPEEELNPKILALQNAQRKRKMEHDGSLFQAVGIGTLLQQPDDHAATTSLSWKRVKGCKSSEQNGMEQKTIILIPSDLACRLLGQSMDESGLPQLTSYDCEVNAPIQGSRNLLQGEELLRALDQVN

For the compound `C/C=C/c1ccc(OC)cc1`, the compound was called inactive in assay [1], in assay [2], in assay [3], in assay [4], in [5] and in [6]. In addition, the call in assay [7], in [8], in assay [9] and in [10] was inactive.
Take `CC(=O)OCC(COC(C)=O)OC(C)=O`: the call in [1], in assay [2], in assay [3], in [4], in [5] and in assay [6] was inactive. Moreover, the compound was called inactive in assay [7], in assay [9] and in assay [10].
Consider `CCCCCCCC(=O)OC`, for which the compound was classed as inactive in assay [1], in assay [2], in assay [3], in assay [5], in [6] and in [7]. In addition, the outcome in [8], in [9] and in assay [10] was inactive. In addition, in assay [4], the AC50 is 68.3 µM (active).
Regarding `CC(C)OC(=O)C(C)(C)Oc1ccc(C(=O)c2ccc(Cl)cc2)cc1`, the AC50 in assay [1] is 49 µM (active); in assay [7], 43.6 µM (active); in assay [9], 27.7 µM (active); in assay [10], 12.3 µM (active). In addition, the compound was called inactive in assay [2], in assay [5], in [6] and in [8].
On to `Nc1nc(=S)c2[nH]cnc2[nH]1`, for which the compound was classed as inactive in [1], in assay [2], in [4], in assay [5], in assay [6] and in [7]. Further, the result in assay [8] and in assay [9] was inactive. Besides, the AC50 in assay [10] was 100 µM (active).
`CCCC[C@H]1CN(CC2CCOCC2)C(=O)OC12CCN(C1(C)CCN(C(=O)c3c(C)ncnc3C)CC1)CC2`: the result in assay [1], in assay [2], in assay [4], in assay [5], in assay [7] and in assay [8] was inactive. The call in [9] and in assay [10] was inactive.
Consider `NC=O`, for which the result in assay [1], in assay [2], in [4], in [5], in [6] and in assay [7] was inactive. Also, the call in assay [9] and in assay [10] was inactive.
Turning to `CO[C@@H]1COCC[C@@H]1N[C@@H]1CC[C@@](C(=O)N2CCc3ncc(C(F)(F)F)cc3C2)(C(C)C)C1`, the call in assay [1], in assay [2], in [4], in [5], in assay [6] and in assay [7] was inactive. Besides, the outcome in [8], in assay [9] and in assay [10] was inactive.
Take `COc1ccc(OC(F)(F)F)cc1CN[C@H]1CCCN[C@H]1c1ccccc1`: the compound was classed as inactive in assay [1], in [2], in assay [4], in assay [5], in assay [7] and in [8]. In addition, the outcome in assay [9] was inactive. Moreover, the figures for the AC50 in assay [6] and in assay [10] were 2.74 µM (active) and 1.85 µM (active), respectively.
Take `CC(=O)CC(c1ccccc1)c1c(O)c2ccccc2oc1=O` (stereo unspecified): the compound was called inactive in [1], in assay [2], in assay [4], in [5], in assay [7] and in [9]. For the same compound, in assay [10], the AC50 was 59.1 µM (active) and 59.7 µM (active).
Consider `O=C(O)CN(CC(=O)O)CC(=O)O`, for which the compound was classed as inactive in assay [1], in [2], in assay [4], in assay [5], in assay [6] and in assay [7]. The outcome in [8], in [9] and in assay [10] was inactive.
For the compound `CCCC(=O)O`, the compound was classed as inactive in assay [1], in assay [2], in assay [4], in [5], in [6] and in [7]. The outcome in assay [8], in assay [9] and in assay [10] was inactive.
As to `C/C=C/C=C/C(=O)O`, the result in assay [1], in assay [2], in assay [4], in assay [5], in [6] and in [7] was inactive. In addition, the result in [8], in assay [9] and in assay [10] was inactive. The AC50 in assay [10] is 36.7 µM (active).
As for `Cc1cn([C@H]2C=C[C@@H](CO)O2)c(=O)[nH]c1=O`, the result in [1], in [2], in [5], in assay [6], in assay [7] and in assay [8] was inactive. The result in [9] and in [10] was inactive.
For the compound `O=[Si]=O`, the compound was called inactive in assay [1], in assay [2], in assay [4], in assay [5], in assay [6] and in assay [7]. The compound was classed as inactive in assay [9] and in [10].
